Data: PubChem BioAssay AID547 (Emory University Molecular Libraries Screening Center, 2006)
“And” between values parts separate entries of the source, which are not always exact repeats. Equal values may be shown once. In all, about 1,300 compounds went through this assay and about 10 (0.8%) were called active. This is one part of a sample in which actives are shown more often than they occur. No rule for the calls is given here.

What follows are compounds tested against Chaperone protein DnaK (Escherichia coli (strain K12)) (UniProt P0A6Y8) (assay: E. coli DnaK chaperone inhibitors, primary screen, luminescence, E. coli K12 (AID 547;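 also: tested at 10 µM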)). Conditions: DnaK chaperone assay, luminescence read-out; hits give low values.

luminescence, inactive:
NC(CO)C(=O)NNCc1ccc(O)c(O)c1O (stereo not given) 2.2e+06 cps
CC(N)(Cc1ccc(O)c(O)c1)C(=O)O (stereo not given) 2.3e+06 cps
O=Nc1c(-c2c(O)[nH]c3ccccc23)[nH]c2ccccc12 2.9e+06 cps
Nc1ccc(N2C(=O)c3ccccc3C2=O)c(Cl)c1 2.7e+06 cps
OCC1NC[C@@H](O)C(O)[C@@H]1O (stereo not given in full) 2.4e+06 cps
O=C1N=C(O)CN1/N=C/c1ccc(-c2ccc([N+](=O)[O-])cc2)o1 3e+06 cps
O=C1NC(c2cccc([N+](=O)[O-])c2)=CCN1c1ccccc1O 3e+06 cps
Nc1nc(Cl)nc2c1ncn2[C@@H]1O[C@H](CO)[C@H](O)C1O (stereo not given in full) 2.7e+06 cps
CCN1CCc2nc(N)oc2CC1 2.6e+06 cps
NC[C@@H]1O[C@H](C23CC4CC(CC(C4)C2)C3)Cc2c1ccc(O)c2O 3e+06 cps
Cc1cc(N)c2ccccc2[n+]1CCCCCCCCCCCCCC[n+]1c(C)cc(N)c2ccccc21 3e+06 cps
Cc1cn([C@H]2C=C[C@@H](CO)O2)c(=O)[nH]c1=O 2.9e+06 cps
COc1cc2nc(N3CCN(C(=O)OCc4ccccc4)C(C(=O)NC(C)(C)C)C3)nc(N)c2cc1OC (stereo not given) 2.3e+06 cps
Cc1ccc(C(=O)O[C@H](C(=O)O)[C@H](OC(=O)c2ccc(C)cc2)C(=O)O)cc1 (tested in a mixture with another compound) 2.5e+06 cps
CCNC(=O)[C@H]1O[C@@H](n2cnc3c(N)nc(NCCc4ccc(CCC(=O)O)cc4)nc32)C(O)[C@H]1O (stereo not given in full) 2.4e+06 cps
O=C(O)C1CN(CCCP(=O)(O)O)CCN1 (stereo not given) 2.6e+06 cps
N.N.O=C(O)C1(C(=O)O)CCC1.[Pt+2] 2.5e+06 cps
N.N.N.N.N.N.N.N.N.N.N.N.N.N.O.O.[Cl-].[Cl-].[Cl-].[Cl-].[Cl-].[Cl-].[Ru+4].[Ru+5].[Ru+5] 2.1e+06 cps
CNCCNS(=O)(=O)c1cccc2cnccc12 2.6e+06 cps
CC1(NCC(O)COc2cccc3[nH]ccc23)CCC(C(C)(C)NC(=O)CBr)CC1 (stereo not given) 2.2e+06 cps
CCSC(N)=Nc1ccc(C(F)(F)F)cc1 2.3e+06 cps
CC1CNCCN1S(=O)(=O)c1cccc2cnccc12 (stereo not given) 3.1e+06 cps and 2.6e+06 cps
CN(C)c1nc(N)c(C(=O)N=C(N)N)nc1Cl 2.5e+06 cps
CN=C(NC#N)Nc1ccc(C2=NNC(=O)CC2C)cc1 (stereo not given) 2.6e+06 cps
NC(=NCc1ccccc1)NC(=O)c1nc(Cl)c(N)nc1N 2.1e+06 cps
